# Data: PubChem BioAssay (Tox21)
# Results filed as inconclusive are left out. A call without a number means that no potency is given here. Calls of active or inactive are those of the source. Unless noted, calls follow the shape of the dose curve; as a rule, active = well fitted curve in the direction sought with a large enough effect in the repeat runs; inconclusive = weak or mixed curves; inactive = no such curve, though single readings can be large; an effect the other way counts as inactive or inconclusive.
# Experiments:
# [1] = qHTS assay for small molecule agonists of the p53 signaling pathway (AID 651631; calls by dose curve; also: nearly all actives have a fitted effect of over 15% in size; also: potency is read from the fitted curve at half-maximal effect)
# In short: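 Quantitative high-throughput format: 4,000 p53RE-bla HCT-116 cells/well, 5 h pre-incubation, 16 h compound exposure at 37 °C, 2 h room-temperature substrate step, fluorescence intensity measured.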
# [2] = qHTS assay for small molecules that induce genotoxicity in human embryonic kidney cells expressing luciferase-tagged ATAD5 (AID 651632); also: nearly all actives have a fitted effect of over 15% in size
# In short: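 A rise in luciferase signal from ATAD5-tagged HEK293T cells marks genetic stress. Cells were exposed to compounds for 16 hr at 37C, 5% CO2, then luciferase was quantified after a 30 min room-temperature incubation with Amplite.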
# [3] = qHTS assay for small molecule agonists of the p53 signaling pathway - cell viability (AID 651633; calls by dose curve; also: nearly all actives have a fitted effect of over 30% in size; also: potency is read from the fitted curve at half-maximal effect)
# In short: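 Viability counter-read: CellTiter-Glo luminescence (30 min, room temperature) in the same p53RE-bla plates. These plates had been exposed to compounds for 16 h at 37 C.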
# [4] = qHTS assay for small molecules that induce genotoxicity in human embryonic kidney cells expressing luciferase-tagged ATAD5 - cell viability (AID 651634; calls by dose curve; also: nearly all actives have a fitted effect of over 25% in size)
# In short: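 Cytotoxicity counter-readout: after 15.5 hr compound treatment at 37C, live-cell protease activity in ATAD5-luciferase HEK293T cells measured by CellTiter-Fluor fluorescence, 30 min development at 37C.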
# [5] = qHTS assay for small molecule disruptors of the mitochondrial membrane potential - cell viability (AID 720634; calls by dose curve;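 also: human HepG2 liver cancer cells; series mostly up to about 83 µM; nearly all actives have a fitted effect of over 20% in size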)
# In short: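 Cytotoxicity was quantified from ATP content by CellTiter-Glo luminescence in the same wells as the MMP dye read-out. HepG2 (2,000 cells/well) were plated overnight and exposed to compounds for 1 hr at 37 C.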
# [6] = qHTS assay to test for compound auto fluorescence at 590 nm (red) in HepG2 cells (AID 720674)
# In short: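 1 hr compound incubation on HepG2 cells, 37 C, 5% CO2; plate read ex 540 nm / em 590 nm; intensities reported as Rose Bengal sodium equivalents.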
# [7] = qHTS assay to test for compound auto fluorescence at 535 nm (green) in HepG2 cells (AID 720675)
# [8] = qHTS assay to test for compound auto fluorescence at 460 nm (blue) in HEK293 cells (AID 720678)
# In short: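 Blue-channel (Ex/Em 405/460 nm) intensity measured in HEK293 cultures after overnight compound exposure at 37C; signal expressed relative to triamterene. Cells plated 2,000 per well in 10% dialyzed FBS medium and allowed 4-5 hr to attach.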
# [9] = qHTS assay to test for compound auto fluorescence at 590 nm (red) in HEK293 cells (AID 720679)
# In short: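 Red-channel autofluorescence (Ex/Em 540/590 nm; Rose Bengal sodium reference) was measured after overnight 37C, 5% CO2 exposure of attached HEK293 cells, 2,000 per well in medium with 10% dialyzed FBS.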
# [10] = qHTS assay to test for compound auto fluorescence at 535 nm (green) in HEK293 cells (AID 720680)
# [11] = qHTS assay to test for compound auto fluorescence at 460 nm (blue) in HEK293 cell free culture (AID 720681)
# In short: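 Blue fluorescence (Ex 405/Em 460 nm, triamterene-equivalent) was read immediately after pin transfer of compound or DMSO into medium (DMEM, 10% FBS) without cells.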
# [12] = qHTS assay to test for compound auto fluorescence at 535 nm (green) in HEK293 cell free culture (AID 720682)
# In short: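 Measurement is a direct plate read of green fluorescence (485 nm in, 535 nm out) after compound addition to serum-supplemented DMEM lacking cells, with fluorescein used to express intensities.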
# [13] = qHTS assay to test for compound auto fluorescence at 590 nm (red) in HEK293 cell free culture (AID 720683)
# In short: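 Red-channel autofluorescence of compounds in culture medium (DMEM, 10% FBS), no cells, measured at 540/590 nm. Rose Bengal sodium is the reference fluorophore for equivalence.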
# [14] = qHTS assay to test for compound auto fluorescence at 590 nm (red) in HepG2 cell free culture (AID 720684)
# In short: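 No cells present: MEM + 10% FBS only. Compound pinned in, red label read (540/590 nm). Activity = fluorescence equivalent to Rose Bengal sodium.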
# [15] = qHTS assay to test for compound auto fluorescence at 460 nm (blue) in HepG2 cell free culture (AID 720685)
# In short: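 Cell-free plates of MEM plus 10% FBS received 23 nL compound or DMSO vehicle; blue-channel (405/460 nm) intensity scored against triamterene as reference fluorophore.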
# [16] = qHTS assay to test for compound auto fluorescence at 535 nm (green) in HepG2 cell free culture (AID 720686)
# [17] = qHTS assay to test for compound auto fluorescence at 460 nm (blue) in HepG2 cells (AID 720687)
# In short: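 Blue-channel autofluorescence (Ex/Em 405/460 nm, triamterene-equivalent) was measured after 1 hr compound exposure at 37 C, 5% CO2. Cells were HepG2, plated overnight at 37 C in MEM plus 10% FBS.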
# [18] = biological target: Glucocorticoid receptor (Homo sapiens) (UniProt P04150); assay: qHTS assay to identify small molecule agonists of the glucocorticoid receptor (GR) signaling pathway (AID 720691; active = well fitted activation curve with a large enough effect in the signal ratio in the repeat runs, not every such curve was filed as active; the % refers to the signal ratio)
# Sequence of Glucocorticoid receptor (Homo sapiens) (P04150 whole entry, looked up): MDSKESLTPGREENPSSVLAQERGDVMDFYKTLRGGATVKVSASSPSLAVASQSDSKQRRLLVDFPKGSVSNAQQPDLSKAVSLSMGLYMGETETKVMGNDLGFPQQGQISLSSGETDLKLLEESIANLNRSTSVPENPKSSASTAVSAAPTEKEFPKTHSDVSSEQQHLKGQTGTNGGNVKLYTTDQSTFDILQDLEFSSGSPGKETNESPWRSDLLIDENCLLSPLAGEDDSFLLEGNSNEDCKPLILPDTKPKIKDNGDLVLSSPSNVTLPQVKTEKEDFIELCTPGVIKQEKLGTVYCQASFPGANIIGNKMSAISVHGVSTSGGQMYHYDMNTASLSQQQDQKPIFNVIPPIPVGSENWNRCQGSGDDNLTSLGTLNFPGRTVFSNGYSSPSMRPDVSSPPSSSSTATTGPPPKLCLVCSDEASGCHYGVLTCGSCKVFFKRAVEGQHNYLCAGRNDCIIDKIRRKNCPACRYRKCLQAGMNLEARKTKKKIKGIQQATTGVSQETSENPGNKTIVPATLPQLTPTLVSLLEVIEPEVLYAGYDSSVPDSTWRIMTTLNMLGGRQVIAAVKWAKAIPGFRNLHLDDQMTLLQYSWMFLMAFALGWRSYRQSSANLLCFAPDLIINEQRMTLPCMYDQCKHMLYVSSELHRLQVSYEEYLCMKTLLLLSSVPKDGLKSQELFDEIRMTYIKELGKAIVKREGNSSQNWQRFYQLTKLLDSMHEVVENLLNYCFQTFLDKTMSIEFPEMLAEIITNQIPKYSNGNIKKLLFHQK
# In short: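 Agonist-mode qHTS in HeLa cells stably expressing a glucocorticoid-response-element beta-lactamase reporter. Fluorescence intensity read with FRET substrate (2 h, room temperature) after 18 h compound treatment at 37 C.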
# [19] = biological target: Glucocorticoid receptor (Homo sapiens) (UniProt P04150); assay: qHTS assay to identify small molecule antagonists of the glucocorticoid receptor (GR) signaling pathway (AID 720692; active = well fitted inhibition curve with a large enough effect in the signal ratio in the repeat runs, not every such curve was filed as active; the % refers to the signal ratio; also: potency is read from the fitted curve at half-maximal effect)
# In short: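 Inhibition of dexamethasone-driven (5 nM final) beta-lactamase expression was measured in GRE-reporter HeLa cells over 18 h at 37C. Fluorescence was read after 2 h with the B/G FRET substrate at room temperature.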
# [20] = qHTS assay for small molecule disruptors of the mitochondrial membrane potential (AID 720635); also: potency is read from the fitted curve at half-maximal effect
# In short: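 Mitochondrial membrane potential tracked with Mito-MPS dye, red aggregates (ex 540/em 590 nm) against green monomers (ex 490/em 535 nm). Compound treatment 1 hr at 37C, dye 30 min in HepG2.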
Structure (SMILES),Potency [1],Potency [2],Potency [3],Potency [4],Potency [5],outcome [6],outcome [7],outcome [8],outcome [9],outcome [10],outcome [11],outcome [12],outcome [13],outcome [14],outcome [15],outcome [16],outcome [17],outcome [18],Potency [19],Potency [20]
COc1c(C(C)(C)C)cc([N+](=O)[O-])c(C)c1[N+](=O)[O-],inactive,inactive,inactive,inactive,inactive,inactive,inactive,inactive,inactive,inactive,inactive,inactive,inactive,inactive,inactive,inactive,inactive,inactive,inactive,–
CC1CC(CC2CCC(N)C(C)C2)CCC1N (configuration not stated),inactive,inactive,inactive,inactive,inactive,–,inactive,inactive,inactive,inactive,inactive,inactive,inactive,inactive,inactive,inactive,inactive,inactive,inactive,inactive
C#CCOC(C(=O)OCCN(C)C)(c1ccccc1)c1ccccc1,inactive,inactive,–,inactive,inactive,inactive,inactive,inactive,inactive,inactive,inactive,inactive,inactive,inactive,inactive,inactive,inactive,–,–,–
COc1ccc(-c2ccccc2)cc1NNC(=O)OC(C)C,inactive,inactive,inactive,–,inactive,inactive,inactive,inactive,inactive,inactive,inactive,inactive,inactive,inactive,inactive,inactive,–,inactive,–,56.8 µM (active)
CCOP(=O)(OCC)O/C(=C/Cl)c1ccc(Cl)cc1Cl,inactive,inactive,–,inactive,inactive,inactive,inactive,inactive,inactive,inactive,inactive,inactive,inactive,inactive,inactive,inactive,inactive,inactive,49 µM (active),–
Nc1nc(=S)[nH][nH]1,inactive,inactive,inactive,–,inactive,inactive,inactive,inactive,inactive,inactive,–,inactive,inactive,inactive,inactive,inactive,inactive,inactive,–,–
ClCc1ccccc1,inactive,inactive,inactive,–,inactive,–,inactive,inactive,–,inactive,inactive,inactive,inactive,inactive,inactive,inactive,inactive,–,–,inactive
c1ccc(CN2CCNCC2)cc1,inactive,inactive,inactive,–,inactive,inactive,inactive,inactive,inactive,inactive,inactive,inactive,inactive,inactive,inactive,inactive,–,inactive,inactive,inactive
CC(C)(Cl)[N+](=O)[O-],inactive,inactive,–,inactive,inactive,inactive,inactive,inactive,inactive,inactive,inactive,inactive,inactive,inactive,inactive,inactive,inactive,inactive,inactive,–
IC(I)=C(I)I,12.2 µM (active),inactive,48.6 µM (active),–,inactive,inactive,inactive,inactive,inactive,inactive,inactive,inactive,inactive,inactive,inactive,inactive,inactive,–,–,4.33 µM (active)
Clc1ccc(C2(Cn3cncn3)CC(Br)CO2)c(Cl)c1 (configuration not stated),inactive,inactive,inactive,–,–,inactive,inactive,inactive,–,inactive,inactive,inactive,inactive,inactive,inactive,inactive,inactive,inactive,–,–
Cn1cc[n+](C)c1 (tested in a mixture with another compound),inactive,inactive,inactive,–,inactive,inactive,inactive,inactive,inactive,inactive,inactive,inactive,inactive,inactive,inactive,inactive,inactive,–,–,inactive
CCCCN=C=O,inactive,inactive,–,inactive,inactive,inactive,inactive,inactive,inactive,inactive,inactive,inactive,inactive,inactive,inactive,inactive,–,–,–,–
CN(C)c1ccc(N(C)C)cc1,inactive,inactive,inactive,–,–,–,inactive,inactive,inactive,inactive,inactive,inactive,inactive,inactive,inactive,inactive,inactive,inactive,–,–
CCCCOC(=O)c1ccccc1C(=O)OCc1ccccc1,inactive,inactive,inactive,inactive,inactive,inactive,inactive,inactive,–,inactive,inactive,inactive,inactive,inactive,inactive,inactive,inactive,inactive,inactive,–
C=CCCl,inactive,inactive,–,inactive,inactive,inactive,inactive,inactive,inactive,inactive,inactive,inactive,inactive,inactive,inactive,inactive,–,inactive,–,–
COCC(C)N(C(=O)CCl)c1c(C)csc1C (configuration not stated),inactive,inactive,–,inactive,inactive,inactive,inactive,inactive,inactive,inactive,inactive,inactive,inactive,inactive,inactive,inactive,–,inactive,inactive,inactive
